Measurements as given in PubChem BioAssay (Tox21).
Values joined by “and” are separate entries in the source; they are usually repeats but may differ in a detail not shown here. Identical values can stand only once. Records with an inconclusive call do not appear. Entries that show only a call come without a potency. A structure can be active in one record and inactive in another. Active and inactive are the calls of the source. Unless noted, the call rests on the fitted dose curve; in most records, active means well fitted curve in the direction sought with a large enough effect in the repeat runs; inconclusive means weak or mixed curves; inactive means no such curve, though single readings can be large; an effect the other way counts as inactive or inconclusive.

How the values were obtained:
[1] = qHTS assay to identify small molecule antagonists of the estrogen related receptor (ERR) signaling pathway from Tox21 library - cell viability counter screen (AID 1224834); further: nearly all actives have a fitted effect of over 30% in size; further: potency means the concentration at half of the fitted maximal effect
Procedure, shortened: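 Cytotoxicity of test substances is gauged in the same ERR cells used for the antagonist screen, after 17.5 h of compound treatment at 37 C, by CellTiter-Fluor fluorescence measured after 30 min.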

[2] = biological target: Luciferin 4-monooxygenase (Photinus pyralis) (UniProt P08659); assay: qHTS assay to identify small molecule inhibitors of firefly luciferase (AID 1224835); further: nearly all actives have a fitted effect of over 25% in size; further: potency means the concentration at half of the fitted maximal effect
Procedure, shortened: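 Biochemical qHTS: compounds run as interplate titrations against purified firefly enzyme, with D-luciferin and ATP each at its KM concentration. Light output recorded by CCD imaging.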

[3] = qHTS assay to identify small molecule agonists of the constitutive androstane receptor (CAR) signaling pathway - cell viability counter screen (AID 1224836); further: nearly all actives have a fitted effect of over 45% in size; further: potency means the concentration at half of the fitted maximal effect
Procedure, shortened: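 23 h treatment, 37 C, 5% CO2. Cell line: HepG2 stably expressing hCAR with a CYP2B6-2.2kb construct. Co-treatment: PK11195, 0.75 uM final. Read-out: CellTiter-Fluor fluorescence intensity.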

[4] = qHTS assay to identify small molecule antagonists of the constitutive androstane receptor (CAR) signaling pathway - cell viability counter screen (AID 1224837); further: nearly all actives have a fitted effect of over 45% in size; further: potency means the concentration at half of the fitted maximal effect
Procedure, shortened: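 Multiplexed cytotoxicity read-out for the CAR antagonist screen: double-stable HepG2-CYP2B6-hCAR cells co-treated with 50 nM CITCO (final) and compound over 15 concentrations, incubated 23 hr, then assessed by CellTiter-Fluor fluorescence.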

[5] = biological target: Nuclear receptor subfamily 1 group I member 3 (Homo sapiens) (UniProt Q14994); assay: qHTS assay to identify small molecule antagonists of the constitutive androstane receptor (CAR) signaling pathway (AID 1224838); further: nearly all actives have a fitted effect of over 40% in size; further: potency means the concentration at half of the fitted maximal effect
Procedure, shortened: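 Compounds were titrated across 15 concentrations onto HepG2 cells double-stably expressing hCAR and a CYP2B6-2.2kb reporter, together with 50 nM CITCO (final). After 24 h at 37 C, luciferase activity was measured by luminescence.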

[6] = biological target: Nuclear receptor subfamily 1 group I member 3 (Homo sapiens) (UniProt Q14994); assay: qHTS assay to identify small molecule agonists of the constitutive androstane receptor (CAR) signaling pathway (AID 1224839); further: nearly all actives have a fitted effect of over 15% in size; further: potency means the concentration at half of the fitted maximal effect
Procedure, shortened: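 Compounds tested at 15 concentrations on HepG2 cells stably harbouring hCAR and CYP2B6-2.2kb reporter constructs, co-treated with PK11195 (0.75 uM final), 24 h at 37 C; luminescent reporter signal quantified.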

[7] = qHTS assay to identify small molecule antagonists of the estrogen related receptor signaling pathway with the pleiotropic PPARgamma coactivator (PGC) from Tox21 10K library - cell viability counter screen (AID 1224840; active means well fitted cell-killing curve with a large enough effect in the repeat runs, not every such curve was filed as active; further: nearly all actives have a fitted effect of over 40% in size; further: potency means the concentration at half of the fitted maximal effect)
Procedure, shortened: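 Step one, plate 2,000 PGC/ERR cells per well; step two, incubate 6 h at 37 C/5% CO2; step three, pin-transfer compounds; step four, incubate 17.5 h; step five, add CellTiter-Fluor and read fluorescence after 30 min.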

[8] = qHTS assay to identify small molecule antagonists of the estrogen related receptor signaling pathway with the pleiotropic PPARgamma coactivator (PGC) from Tox21 10K library (AID 1224841; call rule not given here; further: actives are mostly falling curves and most rising ones were filed inactive; nearly all actives have a fitted effect of over 50% in size; further: potency means the concentration at half of the fitted maximal effect)
Procedure, shortened: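 Antagonism in this quantitative HTS is taken from loss of luciferase signal in PGC/ERR cells. Cells (2,000/well) are treated with compounds in DMSO after a 6 h settling period and read by One-Glo luminescence after 18 h.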

[9] = qHTS assay to identify small molecule agonists of the estrogen related receptor signaling pathway with the pleiotropic PPARgamma coactivator (PGC) from Tox21 10K library (AID 1224842); further: nearly all actives have a fitted effect of over 15% in size
Procedure, shortened: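 PGC/ERR reporter cell line, 2,000 cells per well, incubated 6 h at 37 C before 23 nL compound in DMSO was added. After 18 h at 37 C, One-Glo luminescence read following 30 min at room temperature.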

[10] = qHTS assay to identify small molecule agonists of the estrogen related receptor signaling pathway with the pleiotropic PPARgamma coactivator (PGC) (AID 1224823)
Procedure, shortened: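 Steps: plate PGC/ERR cells at 2,000 cells/well; incubate 6 h, 37 C/5% CO2; pin-transfer compounds (DMSO); incubate 18 h, 37 C; add One-Glo; 30 min RT; read luminescence.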

Sequence of Luciferin 4-monooxygenase (Photinus pyralis) (P08659 whole entry, looked up): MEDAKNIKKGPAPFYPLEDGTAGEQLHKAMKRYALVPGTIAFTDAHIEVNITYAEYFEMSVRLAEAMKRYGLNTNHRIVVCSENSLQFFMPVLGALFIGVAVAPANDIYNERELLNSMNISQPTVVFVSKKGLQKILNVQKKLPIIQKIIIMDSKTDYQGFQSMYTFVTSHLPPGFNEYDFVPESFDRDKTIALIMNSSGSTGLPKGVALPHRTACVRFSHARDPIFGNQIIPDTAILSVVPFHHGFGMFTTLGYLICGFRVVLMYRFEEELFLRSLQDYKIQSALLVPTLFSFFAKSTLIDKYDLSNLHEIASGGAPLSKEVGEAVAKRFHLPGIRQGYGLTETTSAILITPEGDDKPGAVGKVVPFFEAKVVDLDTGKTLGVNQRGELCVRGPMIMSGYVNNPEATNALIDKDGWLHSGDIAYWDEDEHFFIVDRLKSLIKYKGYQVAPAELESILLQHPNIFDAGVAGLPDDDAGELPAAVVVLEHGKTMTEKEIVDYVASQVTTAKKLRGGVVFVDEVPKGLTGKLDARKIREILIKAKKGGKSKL
Sequence of Nuclear receptor subfamily 1 group I member 3 (Homo sapiens) (Q14994 whole entry, looked up): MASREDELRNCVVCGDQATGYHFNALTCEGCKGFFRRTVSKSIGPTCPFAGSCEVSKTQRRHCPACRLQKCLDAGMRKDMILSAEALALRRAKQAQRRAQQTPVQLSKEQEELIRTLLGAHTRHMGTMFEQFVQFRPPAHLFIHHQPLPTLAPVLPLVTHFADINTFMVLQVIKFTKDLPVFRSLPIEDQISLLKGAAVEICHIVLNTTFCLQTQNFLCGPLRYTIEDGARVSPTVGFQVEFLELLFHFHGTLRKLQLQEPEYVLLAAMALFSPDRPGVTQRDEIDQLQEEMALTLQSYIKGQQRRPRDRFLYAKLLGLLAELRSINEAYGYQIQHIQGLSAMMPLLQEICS

Compound	Potency [1]	Potency [2]	Potency [3]	Potency [4]	Potency [5]	Potency [6]	Potency [7]	Potency [8]	Potency [9]	outcome [10]
CC(C)=CC1C(C(=O)OCc2coc(Cc3ccccc3)c2)C1(C)C (stereo unspecified)	inactive	inactive	inactive	inactive	inactive	34.4 µM (active) and 27.3 µM (active)	inactive	–	–	–
Oc1c(Cl)c(Cl)c(Cl)c(Cl)c1Cl	inactive	34.9 µM (active) and inactive	inactive	inactive	inactive	21.2 µM (active) and 15.4 µM (active)	inactive	–	–	–
CC(C)NC(C)C	inactive	inactive	inactive	inactive	–	–	–	–	–	–
Cc1c(COC(=O)[C@@H]2[C@H](/C=C(\Cl)C(F)(F)F)C2(C)C)cccc1-c1ccccc1	inactive	inactive	inactive	inactive	53.2 µM (active) and inactive	inactive	inactive	–	–	–
CCCCNC(=O)n1c(NC(=O)OC)nc2ccccc21	inactive	63 µM (active)	inactive	inactive	inactive	54.2 µM (active)	inactive	–	–	–
CCC(=O)O[C@H]1CC[C@H]2[C@@H]3CCC4=CC(=O)CC[C@]4(C)[C@H]3CC[C@]12C	inactive	inactive	inactive	inactive	inactive	inactive	inactive	–	–	–
COc1ccc(C(CN(C)C)C2(O)CCCCC2)cc1 (stereo unspecified)	inactive	inactive	inactive	inactive	–	–	inactive	–	–	–
Cc1cc(C)cc(C)c1	inactive	inactive	inactive	inactive	–	–	inactive	–	–	–
CCOc1cc(C=O)ccc1O	inactive	inactive	inactive	inactive	inactive	inactive	inactive	–	–	–
O=C(O)C(F)(F)C(F)(F)C(F)(F)C(F)(F)C(F)(F)C(F)(F)C(F)(F)F	inactive	inactive	inactive	inactive	–	–	–	–	–	–
C=C(C)C(=O)OCC1CO1 (stereo unspecified)	inactive	inactive	inactive	inactive	inactive	inactive	–	inactive	inactive	–
O=C(O)CC[N+](=O)[O-]	inactive	inactive	inactive	inactive	–	–	inactive	–	–	–
c1ccc(P(c2ccccc2)c2ccccc2)cc1	inactive	inactive	inactive	inactive	inactive	–	inactive	–	–	–
C=C(C)[C@H]1Cc2c(ccc3c2O[C@@H]2COc4cc(OC)c(OC)cc4[C@@H]2C3=O)O1	8.75 µM (active) and 8.63 µM (active) and 376 nM (active)	inactive	875 nM (active) and 1.54 µM (active) and 668 nM (active)	1.96 µM (active) and 770 nM (active) and 531 nM (active)	3.48 µM (active) and 19.3 µM (active) and 3.35 µM (active)	inactive	inactive	34.8 nM (active) and 4.9 nM (active)	inactive	inactive
C=CCN(CC=C)C(=O)C(Cl)Cl	inactive	inactive	inactive	inactive	inactive	inactive	inactive	–	–	–
CC(C)(C)c1ccccc1O	inactive	inactive	inactive	inactive	inactive	inactive	–	–	–	–
C=CCc1ccc2c(c1)OCO2	inactive	inactive	inactive	inactive	inactive	inactive	inactive	–	–	–
Oc1cc(Cl)ccc1Cl	inactive	inactive	inactive	inactive	–	–	inactive	–	–	–
CCCCN(CC)c1c([N+](=O)[O-])cc(C(F)(F)F)cc1[N+](=O)[O-]	inactive	inactive	inactive	inactive	inactive	–	–	inactive	inactive	–
COP(=S)(OC)Oc1cc(Cl)c(Cl)cc1Cl	inactive	inactive	inactive	inactive	inactive	54.1 µM (active)	inactive	–	–	–
Nc1ccc(-c2ccc(N)c(N)c2)cc1N	48.4 µM (active)	35.5 µM (active)	inactive	inactive	–	–	–	–	–	–
O=[N+]([O-])c1ccc(O)c([N+](=O)[O-])c1	27.4 µM (active) and 27.3 µM (active)	inactive	30.8 µM (active)	30.8 µM (active)	inactive	inactive	30.8 µM (active) and 27.3 µM (active)	30.8 µM (active) and 21.7 µM (active)	inactive	–
CCCCCCCCOC(=O)c1ccccc1C(=O)OCCCCCCCC	inactive	inactive	inactive	inactive	inactive	inactive and 17.2 µM (active)	inactive	–	–	–
CNC(=O)N(C)c1nnc(C(C)(C)C)s1	inactive	inactive	inactive	inactive	inactive	inactive	inactive	–	–	–
c1nc[nH]n1	inactive	inactive	inactive	inactive	inactive	inactive	inactive	inactive	inactive	–
c1ccc(-c2cccc(-c3ccccc3)c2)cc1	inactive	9.03 µM (active) and 7.96 µM (active)	inactive	inactive	–	–	–	–	–	–

Compound	Potency [1]	Potency [2]	Potency [3]	Potency [4]	Potency [5]	Potency [6]	Potency [7]	Potency [8]	Potency [9]	outcome [10]
NCc1cccnc1	inactive	inactive	inactive	inactive	inactive	inactive	inactive	inactive	inactive	–
C=CC(=O)OCCO	inactive	inactive	inactive	inactive	inactive	inactive	inactive	–	–	–
CC(C)(OOC(C)(C)c1ccccc1)c1ccccc1	inactive	inactive	inactive	inactive	inactive	24 µM (active) and 8.63 µM (active)	–	inactive	inactive	–
NC(=S)Nc1ccccc1	22 µM (active) and inactive	inactive	inactive	inactive	–	–	–	–	–	–
CNC(=O)Oc1cccc2c1OC(C)(C)O2	inactive	inactive	inactive	inactive	inactive	inactive	inactive	–	–	–
C1=Cc2cccc3cccc1c23	inactive	inactive	inactive	inactive	inactive	–	–	190 nM (active) and inactive	inactive	–
Cc1cc(Cl)ccc1OCCCC(=O)O	inactive	73.8 µM (active)	inactive	inactive	inactive	inactive	–	–	–	–
CCOC(=O)C(C)OC(=O)c1cc(Oc2ccc(C(F)(F)F)cc2Cl)ccc1[N+](=O)[O-] (stereo unspecified)	inactive	inactive	inactive	inactive	inactive	54.2 µM (active) and inactive	–	24.2 µM (active)	inactive	–
CCOc1cc(Oc2ccc(C(F)(F)F)cc2Cl)ccc1[N+](=O)[O-]	inactive	inactive	inactive	inactive	inactive	inactive	inactive	55.1 µM (active) and inactive	inactive	–
Nc1ccc(-c2ccccc2)cc1	8.87 µM (active) and inactive	57.9 µM (active) and 63.3 µM (active)	inactive	inactive	inactive	30.6 µM (active)	–	–	–	–
CC(C)C(=O)OCC(C)(C)C(OC(=O)C(C)C)C(C)C (stereo unspecified)	inactive	inactive	inactive	inactive	inactive	inactive	inactive	inactive	inactive	–
Nn1cnnc1	inactive	inactive	inactive	inactive	inactive	inactive	inactive	–	–	–
COC(=O)c1sccc1S(=O)(=O)NC(=O)Nc1nc(C)nc(OC)n1	–	inactive	inactive	inactive	inactive	inactive	inactive	–	–	–
C=CCc1ccc(OC)cc1	inactive	inactive	inactive	–	inactive	inactive	inactive	–	–	–
CC(C)N(C(=O)SCC(Cl)=C(Cl)Cl)C(C)C	inactive	inactive	inactive	–	inactive	inactive	inactive	–	–	–
O=C(Nc1ccc(Br)cc1)c1cc(Br)cc(Br)c1O	inactive and 19.3 µM (active) and 10.6 µM (active)	3.98 µM (active) and 5.03 µM (active) and 6.92 µM (active)	27.2 µM (active) and 16.8 µM (active)	–	–	–	inactive and 21.1 µM (active)	13.6 µM (active) and 13.7 µM (active) and inactive	inactive	–
Clc1nc(Cl)nc(Cl)n1	inactive	–	inactive	inactive	inactive	inactive	–	–	–	–
Nc1ccc(Cl)c(Cl)c1	inactive	inactive	inactive	–	inactive	inactive	inactive	inactive	inactive	–
Nc1cccnc1	–	inactive	inactive	inactive	inactive	inactive	inactive	–	–	–
C#C[C@]1(O)CC[C@H]2[C@@H]3CCC4=CC(=O)CC[C@]4(C)[C@H]3CC[C@@]21C	inactive	inactive	inactive	–	inactive	inactive	inactive	–	–	–
Brc1ccc(Oc2cc(Br)c(Br)cc2Br)c(Br)c1	inactive	inactive	inactive	–	–	–	inactive	inactive	inactive	–
N#CC(Br)Br	inactive	inactive	inactive	–	inactive	inactive	–	–	–	–
CCN(CC)C(=O)/C(Cl)=C(\C)OP(=O)(OC)OC	inactive	inactive	inactive	inactive	–	–	inactive	–	–	–
Oc1ccc(-c2ccccc2)cc1	inactive	39.4 µM (active) and 39.9 µM (active)	inactive	–	inactive	53.8 µM (active) and 54.5 µM (active)	inactive	inactive	inactive	–
O=C(CCl)c1ccccc1	–	inactive	inactive	–	–	–	–	–	–	–
Cc1ccc(OP(=O)(Oc2ccc(C)cc2)Oc2ccc(C)cc2)cc1	inactive	inactive	inactive	inactive	–	–	–	inactive	inactive	–
